A selection: hits, their analogues and other compounds. The true share with any hit is near 21%.
HCMV antiviral = human cytomegalovirus inhibition | HFF cells, HCMV-luciferase reporter, 72 h; hits give low values | activity change, negative = inhibition, % at 57.5 µM | 410,000 tested, 4.5% active | AID 1259415; in the data active means activity change below about -60%; inconclusive means no clear call, values can overlap the other calls; inactive means above about -39%; further: on the % scale 0 is the no-effect control and ±100 the full control effect
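Screen run at 2 compound doses on HFFs infected with reporter HCMV, MOI 1 PFU/cell. Luciferase activity from cell lysates at 72 h post infection gave inhibition relative to buffer-only and Salinomycin wells.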
Cycloheximide cs = counter-screen hit for Shiga toxin inhibitors, cycloheximide. cell reporter, cycloheximide protein synthesis inhibition counterscreen. max response, %. 300,000 tested, 12% active; in the data active means max response mostly above about 13%, no sharp cut-off; inactive means mostly below about 14%; further: read at 38.3 µM for the half of the compounds with a filed dose; 0% is about no effect
Pf growth 48h = P. falciparum growth inhibition at 48 hours (one generation) | P. falciparum luciferase growth in erythrocytes, 48 h | AID 504832 | Potency, µM (top dose mostly 28.7 µM), for the others: top-dose activity change, negative = inhibition, most hits filed as inhibitors | 310,000 tested, 5.9% active; further: potency means the concentration at half of the fitted maximal effect; on the % scale 0 is the no-effect control and ±100 the full control effect
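Luciferase-expressing P. falciparum in infected erythrocytes (2% hematocrit, 0.1% parasitemia final) in RPMI 1640/0.5% Albumax were exposed to compound for 48 hours at 37 C, 5% CO2; growth read as luminescence.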
Shiga toxin inh = Shiga toxin inhibition. Vero cells, Shiga toxin protein synthesis inhibition reporter. 290,000 tested, 9.2% active. inhibition, % at 38.7 µM; in the data active means inhibition mostly above about 28%, no sharp cut-off; inactive means mostly below about 43%; further: 0% is about no effect
Pf growth 96h = inhibits malaria parasite growth, 96 h | AID 504834 | 320,000 tested, 6.9% active | Potency, µM (highest dose often 28.7 µM), for inactives: top-dose activity change, negative = inhibition, hits mostly inhibitors | P. falciparum luciferase reporter growth, 96 h; further: potency means the concentration at half of the fitted maximal effect; on the % scale 0 is the no-effect control and ±100 the full control effect
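Two-generation exposure (96 h) targets delayed-death phenotype. Reporter parasites carrying integrated firefly luciferase, in red cells at 2% hematocrit and 0.05% parasitemia final, kept at 37 C, 5% CO2; luminescence loss indicates inhibition.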
HCV inhibitor = HCV inhibition | 340,000 tested, 3.4% active | Huh7.5.1 HCVcc-Cre infection, luciferase reporter, 44 h | Potency, µM (series often up to 41.8 µM), without a hit: top-dose activity change, negative = inhibition, usual class: inhibitors | AID 651820; further: potency means the concentration at half of the fitted maximal effect; on the % scale 0 is the no-effect control and ±100 the full control effect
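A cell-based infection assay in which seeded cells (1,000 per well) receive test compound after 4 h, are inoculated with HCVcc-Cre at approximately 0.5 moi, and are incubated 44 h before luminescence detection.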
* hit, by the source's call; ? = inconclusive; / = not tested or not shown; ! = not active in a repeat; [ ] = dose if it differs, or a comment. Unless noted, the call rests on the fitted dose curve; in most records, active means well fitted inhibition curve with a large enough effect; inconclusive means small, poorly fitted or top-dose-only effect, or another doubt; inactive means no such curve, though single readings can be large or run the other way.

SMILES	HCMV antiviral	Cycloheximide cs	Pf growth 48h	Shiga toxin inh	Pf growth 96h	HCV inhibitor
COc1ccccc1N(CC(=O)NC1CCCC1)C(=O)c1cnn(C(C)C)c1	-2	28*	28%	56*	-18%	6%
COc1ccc(OC)c(C(=O)N2CCC(C(=O)c3ccc(F)cc3)CC2)c1	24	-3	-16%	-6	9.3µM*	-5%
O=C(Nc1ccc(F)cc1F)c1cc2ccccc2oc1=O	35	20*	-1%	53*	104%	11%
Cc1c(CNC2CCCCCC2)c(C(=O)O)c(C)n1Cc1c(F)cccc1Cl	-1	/	/	/	/	/
C/C(=N\NC(=O)c1c(Cl)cnn1C)c1cccc(NC(=O)c2ccc(C)cc2)c1	/	21*	29%	109*	1%	-29%
CC(C)(C)n1nnnc1C(c1cccnc1)N1CCN(C(=O)c2ccco2)CC1 (stereo unspecified)	55	-3	-18%	-1	?	16%
O=C(N/N=C/c1ccc(O)c([N+](=O)[O-])c1)C1CC1(c1ccccc1)c1ccccc1 (stereo unspecified)	-38	-1	?	-12	336%	-3%
COc1cc2c(c(OC)c1OC)-c1ccc(OC)c(=O)cc1C(N)CC2 (stereo unspecified)	-83*	/	/	/	/	7%
CC(=O)N(CCc1ccccc1)Cc1cc2cc(C)ccc2[nH]c1=O	-18	1	-4%	-6	?	-4%
Cc1cc(C(=O)NC2CCCc3c2cnn3-c2ccc(C)c(C)c2)no1 (stereo unspecified)	-30	15*	-19%	19	-8%	?
Cc1cccc(NC(=O)c2ccc(CN3CCN(Cc4ccccc4)CC3)cc2)c1	?	27*	?	36	15%	?
COc1ccc2c(c1)c1ncn(Cc3ccco3)c(=O)c1n2C	-81*	13	?	-8	?	11µM*
Cc1sc2nc(CN3CCOCC3)nc(NCCc3ccccc3)c2c1C	-25	-6	/	-22	?	?
COC(=O)N[C@H](c1ccccc1)[C@@]1(C)C[C@@H]1[C@@H](C)C(=O)Nc1ccc2ccccc2c1	3	3	/	-2	/	-8%
CC(C)c1cc(C(F)(F)F)nc(NNc2nc(C(C)C)cc(C(F)(F)F)n2)n1	-16	/	/	/	/	/
O=C(CC1C(=O)NCCN1Cc1ccccc1C(F)(F)F)NC1CCCCC1 (stereo unspecified)	-34	-3	5%	-5	10%	10%
CC1CCN(C(=O)c2ccc3c(c2NCCO)C(=O)c2ccccc2C3=O)CC1	26	3	?	-4	/	-24%
Cc1ccc(NC(=O)c2sc(Cl)nc2-c2ccccc2)cc1	-10	-2	-1%	-14	/	-1%
Cc1nc2ccc(NC(=O)c3ccco3)cc2s1	30	34*	27%	104*	101%	14%
CCOc1cc(/C=N/NC(=O)c2cc(C)[nH]n2)ccc1OC(=O)c1ccc([N+](=O)[O-])cc1	/	7	1%	16	100%	/
COc1ccc(Cc2nnc(SCC(=O)c3c(N)n(C4CC4)c(=O)[nH]c3=O)o2)cc1	11	/	?	/	?	-1%
CC(=O)Nc1ccc(N2CCN(Cc3ccccc3)CC2)cc1	/	-6	-1%[0.00184 µM]	-4	-2%	3%
Nc1scn[n+]1Cc1cccc2cccnc12	-15	5	?	5	?	12%
COc1ccc(S(=O)(=O)N(CC(=O)NCc2ccncc2)Cc2ccccc2)cc1	5	-3	?	-4	5.2µM*	3%
COc1ccc(C2=NCC(=S)Nc3ccc(Cl)cc32)cc1Cl	-63*	11	?	-6	?	-13%
SMILES	HCMV antiviral	Cycloheximide cs	Pf growth 48h	Shiga toxin inh	Pf growth 96h	HCV inhibitor
CC(=O)c1ccc(NC(=O)CN(c2c(C)cccc2C)S(C)(=O)=O)cc1	316	23*	27%	99*	?	-3%
O=C(O)CCCNc1cc(N2CCN(C(=O)c3ccco3)CC2)c2noc3c2c1C(=O)c1ccccc1-3	-20	-7	?	1	?	-5%
Cc1sc2ncnc(N3CCN(S(=O)(=O)c4ccc(F)cc4)CC3)c2c1C	?	-1	-18%	-8	-4%	?
CCc1ccc(CSc2nc(-c3ccc(OC)cc3)nc3c2Cc2c(CO)cnc(C)c2O3)cc1	0	/	/	/	/	/
CN(C)C(=O)c1ccc(Nc2nccc3c2cc(-c2ccsc2)n3C)cc1	-15	/	/	/	/	/
OCC1(CCOc2ccccc2)CCN(Cc2ccccc2OC(F)F)CC1	-4	-2	-7%	-11	?	16%
O=C(NCC(c1cccnc1)N1CCN(c2ccc(F)cc2)CC1)Oc1ccccc1 (stereo unspecified)	7	-5	8.3µM*	-3	?	20%
CC(C)(C)c1ccc(/C=C/C(=O)Nc2nncs2)cc1	119	63*	291%	56*	15%	5%
Cc1cc(Cl)ccc1OC(C)C(=O)O (stereo unspecified)	147	-4	-19%	-9	-28%	23%
CCOc1ccc(CCNC(=O)CCc2c(C)nc3c(c(C)nn3-c3ccc(C)c(C)c3)c2C)cc1	11	/	/	/	/	/
Cc1ccc(OCC(=O)N2CCN(Cc3ccc4c(c3)OCO4)CC2)cc1	-15	-1	18%	-1	-1%	-6%
CN1CCC(N2CCN(C3CN(Cc4cn(Cc5cccc(C(F)(F)F)c5)nn4)S(=O)(=O)C3)CC2)CC1 (stereo unspecified)	-3	/	/	/	/	/
O=C(/C=C/c1cccs1)Nc1cccnc1	0	75*	216%	124*	4.7µM*	-2%
Cc1ccc(-c2nc3ccccc3[nH]2)cc1NC(=O)COc1ccc(Cl)cc1Cl	-10	/	/	/	/	/
CC1(C(=O)NS(=O)(=O)c2cccc(OC(F)F)c2)CCN1C(=O)CCc1cccs1 (stereo unspecified)	-21	/	/	/	/	/
C=CCc1ccc(OC(=O)c2ccccc2)c(OC)c1	0	24*	33%	22	34%	20%
Cc1cc(C(F)(F)F)n2nc(-c3cccs3)cc2n1	26	31*	54%	39*	0%	9%
O=C(NCCc1c[nH]c2ccccc12)C(=O)NCC(c1cccnc1)N1CCN(c2ccccc2)CC1 (stereo unspecified)	?	-4	13µM*	33	8.3µM*	10µM*
O=S(=O)(Nc1ncccn1)c1ccc(NC(=S)NCCc2ccccc2)cc1	71	-4	?	27	-13%	0%
Cc1cnc(NC(=O)CSc2nnc(-c3ccccc3)o2)s1	-6	41*	130%	44*	-31%	-24%
CC(C)CC1c2[nH]c3ccccc3c2CCN1CCCn1cccn1 (stereo unspecified)	-12	-2	?	-7	13µM*	-7%
O=C1C(=O)N(c2ccc(O)cc2)C(c2ccccc2[N+](=O)[O-])/C1=C(\O)c1ccccc1 (stereo unspecified)	19	-2	1%	18	12%	15%
COCC(C)(C)COS(N)(=O)=O	-11	-2	21%	-6	7%	29%
CC1(C)CC(=O)C=C(/C=C/c2ccccc2)C1	-30	/	?	/	2.1µM*	19%
COc1cc2c(cc1OC)CN(C(=O)c1cc(COc3ccccc3SC)on1)CC2	-35	/	/	/	/	/
Cc1cccc(NC(=O)COC(=O)C2COc3ccccc3O2)c1C (stereo unspecified)	-10	/	/	/	/	25%

Bioassay records (PubChem BioAssay)
